# An excerpt weighted towards active compounds, which were near 7.3% of everything screened.
# Rab9 prom act: activators of Rab9 promoter. Huh7 Rab9 promoter-luciferase reporter, luminescence, 24 h. Potency, µM (highest dose often 9.22 µM), inactives show at the top dose activation, negative = inhibition, usual class: activators. actives 2.8% (n = 320,000). AID 485297; further: % of control where 0% means no effect; nearly all actives have a fitted effect of over 60% in size
#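 Luminescence from Amplite-detected luciferase (10 minutes, ambient) reports Rab9 promoter activation. Before that, stable Rab9-luciferase Huh7 cells (1500/well, reduced-serum OP-MEM I plus 10% FBS) were exposed to compound for 24 hours at 37C.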
# KinaseGlo FLuc: counter-screen: inhibitors of Kinase-Glo firefly luciferase. Q27757. Kinase-Glo luciferase, ATP luminescence, 8 min. Potency, µM (highest dose often 38.3 µM), for the others: top-dose activity change, negative = inhibition, actives largely listed as inhibitors. actives 0.28% (n = 200,000). AID 1379; further: on the % scale 0 is the no-effect control and ±100 the full control effect; nearly all actives have a fitted effect of over 60% in size
#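 Kinase-Glo luciferase light output from ATP and luciferin was measured with 10 uM ATP, within the enzyme's linear range. Buffer: 50 mM imidazole pH 7.2, 50 mM KCl, 7 mM MgCl2, 0.01% Tween 20, 0.05% BSA; luminescence read after 8 min at ambient temperature.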
# ELG1 genotox: genotoxicity induction in ELG1-luciferase HEK293T cells. HEK293T ELG1-luciferase reporter, luminescence, 16 h. Potency, µM (titrated, usually from 46 µM), for the others: at the highest dose activity change, positive = activation, actives largely listed as activators. actives 1.3% (n = 330,000). AID 504466; further: % of control where 0% means no effect; nearly all actives have a fitted effect of over 60% in size
#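 Step 1: seed 2,000 HEK293T ELG1-luciferase cells per well. Step 2: add compound or DMSO, incubate 16 hr at 37 °C. Step 3: ONE-Glo, 30 min at room temperature, read luminescence.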
# NPC1 prom act: activates the NPC1 promoter. Huh7 NPC1 promoter luciferase reporter, 24 h. Potency, µM (series often up to 9.22 µM), without a hit: at the top dose activation, most hits filed as activators. actives 2.4% (n = 320,000). AID 485313; further: % of control where 0% means no effect; nearly all actives have a fitted effect of over 60% in size
#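 Cells: Huh7 expressing luciferase under the NPC1 promoter, 1500/well. Seeded 2 h, compound added, incubated 24 h at 37 °C. Luciferase reagent, 10 min ambient, then luminescence.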
# FLuc modulator: counter-screen for miR-21 project: firefly luciferase inhibitors or activators; P08659; purified FLuc, Km substrates, luminescence inhibition; Potency, µM (highest dose often 57.5 µM), for the others: at the highest dose activity change, negative = inhibition, hits mostly inhibitors; actives 6.9% (n = 360,000);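 further: plate controls were vehicle for no effect and reference inhibitor for full effect; nearly all actives have a fitted effect of over 55% in size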
# Target sequence (P08659 whole entry, looked up): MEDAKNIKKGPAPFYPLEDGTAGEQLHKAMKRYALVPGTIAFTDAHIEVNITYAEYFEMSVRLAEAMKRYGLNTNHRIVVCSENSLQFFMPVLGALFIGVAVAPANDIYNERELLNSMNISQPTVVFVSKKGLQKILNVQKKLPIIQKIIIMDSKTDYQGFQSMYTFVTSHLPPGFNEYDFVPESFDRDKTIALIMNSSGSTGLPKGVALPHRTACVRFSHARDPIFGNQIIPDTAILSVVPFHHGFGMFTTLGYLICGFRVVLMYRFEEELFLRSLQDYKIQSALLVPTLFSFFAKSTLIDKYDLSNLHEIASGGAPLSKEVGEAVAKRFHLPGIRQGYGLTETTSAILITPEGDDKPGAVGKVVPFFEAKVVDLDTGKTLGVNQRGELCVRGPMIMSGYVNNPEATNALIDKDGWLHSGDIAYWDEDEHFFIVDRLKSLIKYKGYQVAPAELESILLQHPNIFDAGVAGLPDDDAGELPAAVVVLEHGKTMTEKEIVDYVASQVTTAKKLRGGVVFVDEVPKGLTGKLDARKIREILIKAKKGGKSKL
#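 Biochemical qHTS of compounds, final roughly 60 µM downward over six points, against 10 nM purified firefly luciferase using Km concentrations of substrates (10 uM D-luciferin, 10 uM ATP) in Tris acetate pH 7.5 buffer; luminescence output.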
# SMN2 splice enh: enhancers of SMN2 splice variant expression; HEK293 SMN2-luciferase splicing reporter, luminescence, 30-36 h; Potency, µM (highest dose often 46.1 µM), for the others: at the top dose activity change, positive = activation, hits mostly activators; actives 2.8% (n = 210,000); AID 1458; further: % of control where 0% means no effect; nearly all actives have a fitted effect of over 55% in size
#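 qHTS luciferase splicing reporter: luminescence rises when SMN2 exon 7 is included in transfected HEK293 cells. Compound exposure lasted 30-36 h at 37C, with 4.5 mM final sodium butyrate as control, followed by a ONE-Glo read.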
# * marks the source's active call; other numbers are inactive results; ? = inconclusive; nt = no result shown; [ ] = remark or other dose. The call rests on the fitted dose curve; in most records, active means well fitted curve in the direction sought with a large enough effect; inconclusive means small, poorly fitted or top-dose-only effect, or another doubt; inactive means no such curve, though single readings can be large; an effect the other way counts as inactive or inconclusive. Potency means the concentration at half of the fitted maximal effect.
SMILES,Rab9 prom act,KinaseGlo FLuc,ELG1 genotox,NPC1 prom act,FLuc modulator,SMN2 splice enh
COc1ccc(NC(=S)Nc2ncccc2C)cc1OC,?,-7%,?,?,?,35µM*
Cc1cnc(NC(=O)Nc2ccc(Cl)cc2)s1,-31%,-2%,?,14%,4.8µM*,173%
Cn1cc(Br)c(C(=O)Nc2sc3c(c2C(N)=O)CCCC3)n1,?,nt,11%,7%,3µM*,nt
O=C(c1cc2c(=O)oc3ccccc3c2s1)N1CCOCC1,22%,2%,1%,18%,17µM*,10%
COc1cccc(C(=O)/C=C2\NCCc3cc(OC)c(OC)cc32)c1,4%,nt,-3%,-1%,?,nt
O=C(N/N=C/c1cn(-c2ccccc2)nc1-c1cccnc1)c1cccnc1,-7%,-4%,-3%,-4%,?,-12%
FC(F)Oc1ccc(/C=N/c2c(-c3ccc(OC(F)F)cc3)nc3n2CCS3)cc1,14%,3%,2%,-2%,9.5µM*,?
NCCC[C@@H](CC(=O)N[C@@H]1CCCC[C@H]1C(=O)N[C@H](CC(=O)N[C@@H](CCC(=O)O)CC(=O)O)Cc1ccccc1)NC(=O)C[C@H](Cc1c[nH]c2ccccc12)NC(=O)[C@@H]1CCCC[C@H]1N,nt,0%,nt,nt,nt,1%
Nc1cccc(CCc2nc3cc4ccccc4cc3[nH]2)c1,1.6µM*,1%,18µM*,27%,19µM*,5.6µM*
Cc1c(NC(=O)c2ccccc2NC(=O)COc2ccccc2)cccc1C(=O)O,2%,nt,-8%,-1%,-15%,nt
CCOc1ncccc1C(=O)OCC(=O)Nc1ccc(-c2nc3ccc(C)cc3s2)cc1,0.35µM*,3%,7.3µM*,0.45µM*,5.4µM*,1.6µM*
CCOc1ccccc1NC(=O)CN1C(=O)C2(SCC(=O)N2c2ccc(C)cc2)c2ccccc21 (configuration not stated),nt,nt,nt,nt,-7%,nt
Cc1ccc(NC(=O)CN2C(=O)C(c3ccccc3)=NC2(C)C)cc1C,nt,nt,nt,nt,-11%,2%
O=c1c2c3c(sc2nc2n1CCCCC2)CCCC3,?,3%,23µM*,?,19µM*,?
O=C(NCC1CCCO1)c1sc2cc(Cl)ccc2c1Cl (configuration not stated),2µM*,-1%,?,3.2µM*,11µM*,13µM*
Cc1ccn2c(CN3CCOCC3)c(-c3ccccc3)nc2c1,?,1%,20%,19%,?,20µM*
Cc1cc(C)cc(C(=O)OCC(=O)N2CCCC2)c1,6%,nt,5%,4%,-3%,nt
CN(C(=O)COC(=O)c1n[nH]c(=O)c2ccccc12)c1ccccc1,-3%,nt,-1%,0%,6%,nt
c1ccc(-c2onc(-c3ccco3)c2-c2ccc3[nH]ccc3c2)cc1,4%,nt,-2%,-1%,19µM*,nt
Cc1c(C(=O)c2ccccc2)oc2ccc3ccccc3c12,3.2µM*,nt,?,?,4.8µM*,nt
COc1cc(NS(=O)(=O)c2ccc(NC(=O)c3ccc(Cl)cc3Cl)cc2)nc(OC)n1,nt,nt,nt,nt,?,7%
COc1ccc(Nc2nc(N)nc(CSc3nnc(N)s3)n2)cc1,?,-6%,?,?,?,25%
Cc1c(/C=N\NC(=O)c2c[nH]c3ccccc23)cnn1C,14%,-2%,6%,2%,12µM*,27%
Cc1nnc(SCC(=O)O)s1,-6%,0%,0%,0%,-2%,0%
Cn1c(-c2ccc(Cl)cc2)cnc1N,7%,0%,-2%,9%,0%,-4%
SMILES,Rab9 prom act,KinaseGlo FLuc,ELG1 genotox,NPC1 prom act,FLuc modulator,SMN2 splice enh
CCCCc1nnc(NC(=O)C2CCCO2)s1 (configuration not stated),28%,3%,15%,11%,-2%[2.3 µM],35µM*
FC(F)Oc1ccccc1/C=N/n1cnc2ccccc21,25%,3%,11%,1%,24µM*,?
COc1cc2c(cc1OC)CN(C(=O)c1ccncc1)CC2,-2%,nt,0%,4%,-1%,nt
COCc1cc(=O)n2[nH]c(-c3ccc(C)cc3)cc2n1,30%,-2%,15µM*,24%,12µM*,50%
CCc1ccc(C2=C(C)C(N3CCC(C(=O)NCCc4ccco4)CC3)=NS2(=O)=O)cc1,nt,nt,nt,nt,-1%,nt
CCOC(=O)c1sc(NC(=O)CC)c(C#N)c1C,-3%,8%,21%,-11%,4%,0%
O=C(CS(=O)(=O)c1cccc2nsnc12)NCc1ccc(Cl)cc1,nt,nt,nt,nt,-3%,nt
C(=N\Nc1ccccn1)/c1ccc2c(c1)OCCO2,0.56µM*,-14%,2.1µM*,1.3µM*,1.7µM*,2.5µM*
CNCC[C@H](Oc1ccccc1OC)c1ccccc1,nt,-3%,nt,nt,nt,-13%[20.6 µM]
O=C(CSc1nc(-c2ccccc2)cn1-c1ccccc1F)Nc1ccc(F)cc1,nt,nt,nt,nt,-3%,nt
Cc1cccc(OCCn2c(SCC(N)=O)nc3ccccc32)c1,nt,nt,nt,nt,4%,7%
O=C1N(Cc2ccccc2Cl)c2ccccc2C1(O)c1c[nH]c2ccccc12 (configuration not stated),nt,nt,nt,nt,0%,-7%
O=C1CCSC2(C(=O)N(Cc3ccc(F)cc3)c3ccccc32)N1c1ccc(F)c(F)c1 (configuration not stated),nt,nt,nt,nt,-3%,nt
C#CCOc1ccc(-c2nnc(Nc3cccc(C)c3)c3ccccc23)cc1,nt,nt,nt,nt,-12%,8%
COc1ccc(C)cc1-n1nnnc1SCc1nc2ccccc2s1,?,-6%,10%,?,11µM*,-21%
Cc1ccc2nc(N/C(=N/S(=O)(=O)c3ccc(F)cc3)c3ccccc3)sc2c1,?,4%,15%,13%,8.5µM*,?

# Screening data as filed in PubChem.
